Most compounds without a hit are left out; they make up all but 0.9% or so of the library.
CDC25B-CDK2 inh = human CDC25B-CDK2/CyclinA binding inhibition; 0.72% of 94,000 active; HTRF CDC25B-CDK2/CyclinA binding, anti-His/anti-Flag; active compounds read high; AID 1259370; z-score (no concentration beside the values); P30305+P24941; in the data active = z-score above about 3.2
HIV TAR-Tat = HIV-1 TAR-Tat binding disruption; HIV-1 TAR RNA, Tat peptide displacement FRET; active compounds read high; z-score (concentration not given with the values); 0.6% of 100,000 active; active = z-score of 3 or more in at least 2 runs
Active calls of the source: *; · = not tested or not shown.

SMILES	CDC25B-CDK2 inh	HIV TAR-Tat
O=C(Nc1ccc2c(c1)OCCO2)C1CCN(S(=O)(=O)c2ccc(Br)cc2)CC1	4.6*	1.6
COc1cc(C2CC(=O)Nc3nc(N)[nH]c(=O)c32)ccc1O (stereo not given)	-1.9	-1.2
Cc1ccc(-c2n[nH]c3c2C(c2ccc(Cl)cc2)NC3=O)cc1 (stereo not given)	·	1
Cc1ccc(CSc2nc(=O)c3c(n2C)NC(=O)CC3c2ccc(O)c(O)c2)cc1 (stereo not given)	-0.12	26*
CCCC(=O)Nc1nnc(S(=O)(=O)N2CCCCC2)s1	-2.4	1.3
Cc1cccc(CN2CCc3nc(N4CCCC4)ncc3C2)c1	·	1.1
COc1ccc(N2C(=O)N(c3cc(C)cc(C)c3)C3CS(=O)(=O)CC32)cc1 (stereo not given)	-3.2	-0.69
N#CC1=C2SCN(Cc3ccccc3)CN2C(=O)CC1c1cccc(F)c1 (stereo not given)	4.9*	1.1
O=C(CSc1ccsc1[N+](=O)[O-])Nc1c(F)cc(F)cc1Br	1.5	2.9
c1cnc(-c2nc(-c3ccc4c(c3)nnn4C3CCCC3)no2)cn1	·	0.88
COc1ccc(Br)cc1C1CC(=O)N2CN(c3ccccc3OC)CSC2=C1C#N (stereo not given)	6.2*	0.32
Cc1cc2c(n1-c1ccc(C(=O)O)cc1)CCCC2	-0.92	1.3
COc1cc(OC)cc(-c2noc(-c3scc(-c4cccc(C)c4)c3-n3cccc3)n2)c1	-2.5	0.1
CC(=O)Nc1c2n(c3ccc(F)cc13)CC(C)(C(=O)NC1CCCCC1)N(CCC(C)C)C2=O (stereo not given)	·	1.5
COC(=O)c1cc2occc2n1Cc1c(C)cc(C)cc1C	-0.65	1.6
Cc1cc(Cl)ccc1OCc1cc(=O)n2nc(-c3ccco3)sc2n1	1.4	13*
Cc1cc(-c2ccc(=O)[nH]n2)cc(S(=O)(=O)N2CCC(Cc3ccccc3)CC2)c1C	·	8.8*
CCCc1ccc(-c2ccc(C(N)=O)cc2)cc1	-1.1	·
Cc1ccc(C(=O)c2cnc3cc4c(cc3c2N2CCOCC2)OCO4)cc1C	1.8	8.8*
Cc1cccn2c(=O)c3cc(C#N)c(=O)n(Cc4ccco4)c3nc12	-0.25	0.71
COC(=O)C1=C(OC(=O)CN2C(=O)CCC2=O)c2ccccc2S(=O)(=O)N1C(C)C	6.3*	0.12
O=C(O)c1ccc2c(c1)[C@@H]1C=CC[C@@H]1[C@H](c1cccc(Cl)c1)N2	0.38	·
CC(Cc1ccco1)NC(=O)c1ccc(N2CCOc3ccc(Cl)cc32)s1 (stereo not given)	-11	1.4
O=C(NCc1c(-n2cccc2)sc2c1CCCC2)Nc1ccc(Br)cc1	-0.87	3.7
Cc1ccccc1N1CSC2=C(C#N)C(c3ccc(F)cc3)CC(=O)N2C1 (stereo not given)	4.4*	-1.9
SMILES	CDC25B-CDK2 inh	HIV TAR-Tat
Cc1ccc(/C(O)=C2/C(=O)C(=O)N(CC3CCCO3)C23C(=O)N(C)c2ccccc23)cc1F (stereo not given)	0.18	16*
CCOCCCNC(=O)c1ccc2c(=O)[nH]c3c(C(=O)NC4CCCC4)sc(=S)n3c2c1	·	2
Cc1ccc(CSc2nc3c(c(=O)[nH]2)C(c2cc(C)ccc2C)CC(=O)N3)cc1 (stereo not given)	-1.4	1.5
CC(C)CN(CC(C)C)S(=O)(=O)c1ccc2c(c1)C(C)(C)C(=O)N2C	·	2
Cn1ncc2c(Nc3ccc(F)cc3)nc(NCCc3ccccc3)nc21	·	-0.32
CC(=O)c1ccc(NC(=O)CSc2nnc(-c3ccc4ccccc4c3)n2C)cc1	6.9*	·
COC(=O)c1sccc1NC(=O)Cc1cccs1	-1.3	·
O=C(/C=C/c1cccs1)NC(=S)NCc1ccccc1	-2	·
Cc1ccccc1Nc1c(-c2ccccc2O)nc2cnccn12	-0.49	1.9
COc1ccc(CN2CSC3=C(C#N)C(c4ccc(F)cc4)CC(=O)N3C2)cc1 (stereo not given)	3.6*	0.92
COc1cc(OC)c(NC(=O)Nc2sc3nc4n(c(=O)c3c2C)CCC(C)CC4)cc1Cl (stereo not given)	11*	0.31
O=C(Cn1cc2c(n1)CCCCC2)Nc1ccc(Cl)cc1	-1.1	·
CC1=NN(c2ccccc2)C(=O)/C1=C1/C(=O)N(c2ccccc2)N=C1C	1.1	·
CC(NC(=O)CCC(=O)N1Cc2cccn2-c2ccccc21)C(=O)N1CCCCC1 (stereo not given)	·	-0.75
Cc1ccccc1C1CC(=O)N2CN(c3ccccc3F)CSC2=C1C#N (stereo not given)	5.1*	-1.2
CC(C)c1ccc(C2CC(=O)N3CN(Cc4ccccc4)CSC3=C2C#N)cc1 (stereo not given)	5*	0.39
Cc1ccc(C2CC(=O)N3CN(CCC(C)C)CSC3=C2C#N)cc1 (stereo not given)	5.2*	-2.1
O=C(Nc1ccc2c(c1)nc1n2CCN(C2CCCCC2)C1)NC1CCCCC1	-1.3	-3
CC(C)c1ccc2c(c1)[C@@H]1C=CC[C@@H]1[C@H](c1ccc(C(=O)O)cc1)N2	-0.29	·
CSc1nnc(SCC(=O)N2CCC(C(F)(F)F)CC2)s1	0.86	·
Cc1c(C(=O)O)sc2ncnc(NCc3cccs3)c12	·	9.8*
CCOc1ccc(C2CC(=O)N3CN(c4ccc(OCC)cc4)CSC3=C2C#N)cc1 (stereo not given)	2.1	0.45
O=C(NCc1ccco1)Nc1nc2c(s1)CCCC2	·	0.08
CC(C)OCCCNC(=O)c1cnc(N2CCCC2)nc1	-1.6	0.66
CC1=C/C(=N\N=C2\NC(=O)C(CC(=O)Nc3ccccc3C(F)(F)F)S2)CC(C)(C)C1 (stereo not given)	-2.4	·
SMILES	CDC25B-CDK2 inh	HIV TAR-Tat
CCC1CCCCN1CCCNC(=O)c1ccc2c(=O)n3c(nc2c1)CCCCC3 (stereo not given)	-0.28	·
COc1ccccc1NC(=O)N1c2ccccc2NC2=C(C(=O)CCC2)C1c1cccs1 (stereo not given)	·	2.6
CC(C)n1c(SCc2ccccc2)nnc1-c1ccc2c(c1)OCCCO2	·	3.3
O=C(CCc1nc(-c2ccco2)no1)Nc1ccccc1	-0.47	1.6
Cc1c(C(=O)O)sc2ncnc(Nc3ccc(F)c(Cl)c3)c12	·	20*
N#CC1=C2SCN(c3cccc(Cl)c3)CN2C(=O)CC1c1ccc(F)cc1 (stereo not given)	7.4*	-0.98
Oc1ccc2c(c1)O[C@H](c1ccc(O)c(O)c1)[C@@H](O)C2	·	3.1
CCOc1ccccc1NS(=O)(=O)c1ccc2c(c1)NC(=O)C(C)S2 (stereo not given)	·	1.8
Cc1nc(-c2cccs2)c(CC(=O)NC2CCCCC2)s1	-2	-1.4
Cn1cccc1Cc1nnc(SCC(=O)Nc2ccc(F)cc2)n1-c1ccc(Cl)cc1	1.2	-1.9
O=c1cc(COc2ccc(Cl)cc2)nc2sc(-c3ccco3)nn12	-0.91	36*
CN1CCN(C(=O)COCc2cc(-c3ccco3)on2)CC1	·	-0.23
O=C(NCCO)Nc1ccc2snnc2c1	11*	1.8
COc1ccc(-c2noc(NCc3ccc(Cl)cc3)n2)cc1	-1.6	-1.6
O=c1c2c3c(sc2nnn1CCCOc1ccccc1)CCCC3	1	1.5
CC(=O)SC1CC(=O)N(c2ccc(Cl)cc2)C1=O (stereo not given)	-1.3	·
Oc1cccc(-c2nc(-c3cccs3)c(-c3cccs3)[nH]2)c1	19*	-3.2
COc1ccc(S(=O)(=O)Nc2cc3c(cc2N2CCCC2)n(C)c(=O)c(=O)n3C)cc1Cl	·	-1.7
CC(=O)Oc1ccc2ccccc2c1-c1c(OC(C)=O)ccc2ccccc12	-2	-0.52
Cc1cc2c(cc3c(SCc4nc(-c5ccccc5Cl)oc4C)nncn32)o1	·	-1.4
O=C(Nc1ccc2c(c1)nc1n2CCN(C2CCCCC2)C1)c1ccco1	7.1*	31*
O=C(O)c1ccc2c(c1)C1C=CCC1C(c1ccc(Cl)cc1)N2 (stereo not given)	-0.83	19*
O=C(Cn1cnc2nc3c(cc2c1=O)CCCC3)NCc1ccc2c(c1)OCO2	·	1.3

High-throughput results (PubChem)
